# Screening results as filed in PubChem BioAssay.
# SENP8 block-1: SENP8 (human) protease inhibition; Q96LD8; recombinant SENP8, Nedd8 substrate fluorescence; inhibition, % at 20 µM; 360,000 tested, 0.64% active; AID 602440; in the data active = inhibition mostly above about 40%, no sharp cut-off; inactive = mostly below about 27%
# HSP90 refold inh: inhibitors of HSP90 luciferase refolding in rabbit reticulocyte lysate. luciferase refolding luminescence, 3 h. inhibition, % at 5.6 µM. 290,000 tested, 0.91% active;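 active = inhibition above the screen-wide mean plus 3 SD, computed separately per campaign, cut at about 16% in these data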;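 note: 0% = DMSO wells and 100% = 60 µM geldanamycin wells; inhibitors lower the luminescence because luciferase stays unfolded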
# SENP8 block-2: SENP8 protease inhibition. Q96LD8. purified SENP8, Z-RLRGG-aminoluciferin cleavage, luminescence. inhibition, % at 10 µM. 330,000 tested, 1.2% active; in the data active = inhibition above about 50%
# SENP6 block: SENP6 protease inhibition | AID 2599 | Recombinant SENP6 catalytic domain, aminoluciferin luminescence | inhibition, % at 10 µM | 330,000 tested, 1.8% active | Q9GZR1;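 active = inhibition above about 50% at the single tested dose, limit read from the data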;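 note: plate controls were DMSO wells with enzyme for no effect and DMSO wells lacking enzyme for full effect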
# Target sequence (Q9GZR1 628-1112 limits assumed): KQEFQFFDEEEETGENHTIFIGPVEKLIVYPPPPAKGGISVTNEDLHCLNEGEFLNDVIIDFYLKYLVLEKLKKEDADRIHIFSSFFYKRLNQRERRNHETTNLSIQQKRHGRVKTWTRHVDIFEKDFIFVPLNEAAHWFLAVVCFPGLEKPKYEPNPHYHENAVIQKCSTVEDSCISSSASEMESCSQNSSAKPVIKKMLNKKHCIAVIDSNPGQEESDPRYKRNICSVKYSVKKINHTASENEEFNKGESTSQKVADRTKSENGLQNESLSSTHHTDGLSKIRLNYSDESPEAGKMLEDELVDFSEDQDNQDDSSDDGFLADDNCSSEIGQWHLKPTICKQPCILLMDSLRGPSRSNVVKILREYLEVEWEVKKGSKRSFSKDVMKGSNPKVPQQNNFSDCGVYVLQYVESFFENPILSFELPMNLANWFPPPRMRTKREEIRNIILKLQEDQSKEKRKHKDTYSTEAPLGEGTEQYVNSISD
# SENP7 block: SENP7 protease inhibition | AID 434973 | 330,000 tested, 1.5% active | inhibition, % at 5 µM | recombinant SENP7, Z-RLRGG-aminoluciferin luminescence, 40 min | Q9BQF6;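 active = inhibition above about 50% at the single test dose, limit read from the data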;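 note: plate controls were DMSO with enzyme for no effect and no enzyme buffer wells for full effect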
# HSP90 confirm: HSP90 inhibition, confirmation assay. 2,300 tested, 64% active. inhibition, % at 5.9 µM. shares compounds with HSP90 refold inh. rabbit reticulocyte lysate, luciferase refolding luminescence, 3 h; in the data active = inhibition above about 18%;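 note: 0% = vehicle wells and 100% = reference inhibitor wells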
# luciferase ctr: firefly luciferase inhibition, HSP90 counter-screen; inhibition, % at 5.9 µM; purified native firefly luciferase, luminescence; 2,300 tested, 48% active; shares compounds with HSP90 refold inh;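 active = inhibition above the mean inhibition of all tested sample wells plus 3 SD, cut at about 10% in these data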;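 note: 0% = DMSO with luciferase and 100% = wells lacking luciferase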
# Active calls of the source: *; / = no result shown. Most compounds without a hit are left out; they make up all but 2.8% or so of the library.
SMILES,SENP8 block-1,HSP90 refold inh,SENP8 block-2,SENP6 block,SENP7 block,HSP90 confirm,luciferase ctr
Cc1ccc(S(=O)(=O)NCCCNS(=O)(=O)c2ccccc2)cc1,5,25*,-5,-33,-1,-7,-8
CC(C)(C)C(=O)Nc1cc2nn(-c3ccccc3)nc2cc1Cl,-353,80*,/,/,/,85*,85*
O=C(CCc1ccccc1)NC(=S)Nc1cccc(C(=O)O)c1,7,33*,-2,-9,10,41*,23*
COc1ccccc1CNC(=O)CN1C(=O)NC(C)(c2ccc(C(C)(C)C)cc2)C1=O (stereo unspecified),17,-2,-5,-15,5,/,/
COc1ccc2c(c1)c(/C=N/Nc1ccc(C(=O)O)cc1)c(C)n2C,-387,30*,-5,-7,8,41*,35*
COc1cc(/C=N/NC(=O)c2ccncc2)c([N+](=O)[O-])cc1OC,21,7,-6,-9,-5,/,/
Cc1ccc(S(=O)(=O)N2CCCC2C(=O)OCc2ccccc2)cc1 (stereo unspecified),16,1,3,-7,3,/,/
Cc1nc(CCNC(=O)CC2C(=O)NCCN2Cc2ccc(F)cc2)sc1C (stereo unspecified),-17,-4,-9,-16,0,/,/
CCOc1ccc(CN2CCN(Cc3cc4ccccc4o3)CC2CCO)cc1 (stereo unspecified),27,61*,-3,-4,-13,2,-2
CC1=C(C(=O)N(C)C)CC(CC(=O)NCc2ccco2)C(=O)N1CCC1=CCCCC1 (stereo unspecified),-20,/,/,/,/,/,/
CC(=O)N(Cc1ccc(F)cc1)C1=C(NCCc2ccccc2)C(=O)c2ccccc2C1=O,76*,48*,31,48,30,12,-5
C#CCN(C[C@H]1[C@H](OC(=O)NCc2ccco2)[C@H](OC(=O)NCc2ccco2)C[C@H]2C(=O)N(c3ccccc3)C(=O)[C@@H]12)S(=O)(=O)c1ccc(C)cc1,-20,/,/,/,/,/,/
Cc1nc(NC(=O)c2ccccc2)sc1-c1csc(Nc2ccc(C(=O)O)cc2)n1,-306,31*,/,/,/,8,-26
CC(=O)Nc1ccccc1OCC(=O)c1cc(C)n(Cc2cccs2)c1C,15,47*,-7,-7,-4,69*,-15
O=C(CN(Cc1ccco1)C(=O)CNS(=O)(=O)c1ccc(Cl)cc1)NCc1ccco1,6,55*,-2,-11,-6,-2,-8
O=C(NCc1ccc2c(c1)OCO2)C1CC(c2ccccc2O)=NO1 (stereo unspecified),11,4,-2,-7,2,/,/
CCCCCN=Cc1c(C)[nH]n(-c2nc3ccccc3s2)c1=O,16,26*,14,33,16,12,1
Cc1cccc(-c2onc3ccc(C(=O)/C=C/N(C)C)cc23)c1,-9,39*,-6,3,-5,-3,-8
COc1ccc(NC(=O)C2CC(=O)n3c(nc4ccccc43)N2)cc1 (stereo unspecified),10,6,-1,-6,5,/,/
CCN(CC)CCOc1c(Br)ccc2c1sc1nc3n(c(=O)c12)CCC3,-5,-1,6,-14,-3,/,/
O=C(Cc1n[nH]c(=O)[nH]c1=O)N/N=C/c1cccc(O)c1,15,0,-5,-2,-22,/,/
O=C(COC(=O)c1cccc(OC(F)F)c1)NC(=O)NC1CCCCC1,6,/,-3,-5,6,/,/
Cc1cc(=O)oc2c(C)c(OC(C)C(=O)Nc3ccc(N4CCC(C)CC4)cc3)ccc12 (stereo unspecified),10,1,9,-8,7,/,/
CCOC(=O)C1CCCN(C(=O)CCn2nnnc2CN2CCOCC2)C1 (stereo unspecified),14,4,-8,-12,-11,/,/
CC(Oc1ccccc1)C(=O)Nc1ccc(S(=O)(=O)Nc2nccs2)cc1 (stereo unspecified),3,41*,0,22,5,-11,-7
SMILES,SENP8 block-1,HSP90 refold inh,SENP8 block-2,SENP6 block,SENP7 block,HSP90 confirm,luciferase ctr
Cc1[nH]c2ccccc2c1/C=N/Nc1cccc(C(=O)O)c1,-54,54*,12,20,3,54*,41*
C#CCOCCOCCOCCNc1nc(N2CCN(C(=O)[C@H](Cc3ccc(O)cc3)n3cc([C@@H](N)C(C)CC)nn3)CC2)nc(N2CCN(C(=O)[C@H](CCCCN)n3cc([C@@H](N)CC(C)C)nn3)CC2)n1 (stereo partly specified),/,-1,-10,8,5,/,/
C#CCn1cc(/C=C2\NC(=O)NC2=O)c2ccccc21,-60,67*,-7,-14,-7,53*,-9
COC(=O)c1ccc(COc2ccc(C(C)(C)C)cc2)o1,20,29*,-8,-10,-2,35*,-20
O=C(c1cnn(C(=O)c2ccccc2)c1)c1ccccc1O,-96,2,-9,-11,5,/,/
O=C(NC1CCCC1)C1c2ccccc2OCC(=O)N1Cc1ccco1 (stereo unspecified),9,/,/,/,/,/,/
O=C(N/N=C/c1ccc(-c2ccccc2[N+](=O)[O-])o1)c1cccnc1,9,32*,44,32,17,6,-8
Cc1nnc(SCC(=O)Nc2sccc2C#N)s1,-3,0,3,12,-5,/,/
O=C(CN1C(=O)C2C3C=CC(C3)C2C1=O)Nc1cccc(S(=O)(=O)N2CCCC2)c1 (stereo unspecified),13,-5,-2,5,10,/,/
CN1C(=O)C2(C(C#N)=C(N)N(c3ccc(Cl)cc3)C3=C2C(=O)CC(C)(C)C3)c2ccccc21 (stereo unspecified),-4,37*,7,-3,4,-3,-5
O=C(Nc1nccs1)c1ccc(N2C(=O)C3CCCCC3C2=O)cc1 (stereo unspecified),10,6,-8,18,3,/,/
Cc1cc(NCCO)c2ccccc2n1,11,2,-2,7,-2,/,/
Cc1ccc(-n2c(C)cc(/C=N/NC(=O)Cn3c4ccccc4c(=O)c4ccccc43)c2C)cc1,-419,2,-8,2,-4,/,/
C#CCOCCOCCOCCNc1nc(N2CCN(C(=O)[C@H](CCCCN)n3cc([C@@H](N)CO)nn3)CC2)nc(N2CCN(C(=O)[C@H](Cc3ccc(O)cc3)n3cc([C@@H](N)CC(C)C)nn3)CC2)n1,33,9,5,-6,-13,/,/
O=C(Nc1ccc(N2CCOCC2)cc1)c1cnccn1,8,46*,-3,22,2,67*,44*
O=C(CCOc1cccc(Br)c1)Nc1ccc(F)c(S(=O)(=O)N2CCOCC2)c1,-4,/,13,-1,1,/,/
O=C(O)c1cccc(NC(=S)NC(NC(=O)c2cccc([N+](=O)[O-])c2)C(Cl)(Cl)Cl)c1 (stereo unspecified),13,29*,-5,-19,1,75*,3
CCOC(=O)Nc1cc(C(=O)OCC)c(C)nc1C,21,27*,-8,-3,-1,3,-3
O=C(NC(=O)c1ccccc1)Nc1ccccn1,3,74*,94*,99*,100*,93*,86*
O=C1NC(=O)/C(=C\c2ccc(OCc3cnc(Cl)s3)cc2)S1,-6,-2,29,35,3,/,/
CN(C)c1ccc(C(O)Cc2nc3ccccc3n2C)cc1 (stereo unspecified),4,46*,0,5,6,5,1
O=C(Nc1ccc(C(=O)N2CCOCC2)cc1)c1cc(-c2cccnc2)nc2ccc(Br)cc12,13,-3,-6,-5,-9,/,/
N/C(=N\NC(=O)Nc1ccc(Cl)cc1)c1ccccn1,6,24*,-3,-16,5,-4,-16
O=C(c1ccccc1-c1nc(-c2ccc(F)cc2)no1)N1CCCC1,13,3,12,-6,0,/,/
O=c1cc(-c2ccccc2Cl)oc2cc(O)cc(O)c12,8,-5,-4,17,0,/,/
